Experimental data: PubChem BioAssay (EPA / NIEHS)
“And” between values parts separate entries of the source, which are not always exact repeats. Equal values may be shown once. Records with an inconclusive call do not appear. The source made the active and inactive calls. How the source made its calls: active means hit-call score of the fitted dose curve at least 0.9, where 1 is the maximum; inconclusive means response in the unintended direction; inactive means score below 0.9.

system: not listed separately; test: ATG_XTT_Cytotoxicity: Cytotoxicity Assessment in the Attagene TRANS-FACTORIAL HepG2 Assay (AID 2283584)
Summary of the method: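 Cells: human HepG2, transiently transfected with MRTU reporter constructs. Exposure 24 h. Readout: XTT, cell number. Baseline/neg ctrl DMSO; loss-of-signal scored.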

SMILES	outcome
CCCCCCCCCCCCCCCC[N+](C)(C)Cc1ccccc1	inactive
Cc1cc(C)cc(O)c1	inactive
Cc1ccc(S(=O)(=O)NCl)cc1	inactive
C1COCCN1	inactive
Nc1ccc([N+](=O)[O-])cc1O	inactive
C(=C(c1ccccc1)c1ccccc1)c1ccccc1	inactive
CC/C=C\CCOC(=O)c1ccccc1	inactive
O=S(=O)(O)c1ccc2ccccc2c1	inactive
OC[C@@H](O)[C@@H](O)[C@H](O)[C@@H](O)CO	inactive
CC(CCl)OP(=O)(OC(C)CCl)OC(C)CCl (stereo not given)	inactive
CC/C=C\CCOC(C)=O	inactive
CCCCCCOC(=O)c1ccccc1	inactive
CCCCNc1ccccc1	inactive
O=C(C=Cc1ccccc1)OCC=Cc1ccccc1	inactive
CCCCCCOC(=O)c1ccccc1O	inactive
CCN(CC)c1ccc2c(C)cc(=O)oc2c1	inactive
Nc1cc(Cl)c(N)c(Cl)c1	inactive
CNC(=S)NC	inactive
COC(=O)C1CCC(C(=O)OC)CC1 (stereo not given)	inactive
CCCCCC=O	inactive

system: not listed separately; test: TOX21_p53_BLA_p2_viability: Viability Assessment in the Tox21 HCT-116 p53 Agonism Beta-lactamase Assay, Phase 2 (AID 2283591);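 further: compound exposure lasted 16 h at 37 °C; actives lower the ATP signal meaning cytotoxicity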
Summary of the method: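 Cytotoxicity readout: CellTiter-Glo ATP luminescence, 30 min at room temperature, after the beta-lactamase read. Cells were HCT116 exposed 16 h at 37C to compounds pin-transferred at 217-fold dilution from DMSO stocks.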

SMILES	AC50	outcome
CCCCCCCCCCCCCCCC[N+](C)(C)Cc1ccccc1	42.5 µM (active) and 23 µM (active)	–
Cc1cc(C)cc(O)c1	–	inactive
Cc1ccc(S(=O)(=O)NCl)cc1	–	inactive
C1COCCN1	–	inactive
Nc1ccc([N+](=O)[O-])cc1O	–	inactive
C(=C(c1ccccc1)c1ccccc1)c1ccccc1	–	inactive
CCc1ccc(C(c2ccc(CC)cc2)C(Cl)Cl)cc1	–	inactive
O=S(=O)(O)c1ccc2ccccc2c1	–	inactive
OC[C@@H](O)[C@@H](O)[C@H](O)[C@@H](O)CO	–	inactive
CC(CCl)OP(=O)(OC(C)CCl)OC(C)CCl (stereo not given)	–	inactive
CCCCOc1ccc(N)cc1	–	inactive
CC/C=C\CCOC(C)=O	–	inactive
CCCCCCOC(=O)c1ccccc1	–	inactive
CCCCNc1ccccc1	–	inactive
O=C(C=Cc1ccccc1)OCC=Cc1ccccc1	–	inactive
CCN(CC)c1ccc2c(C)cc(=O)oc2c1	–	inactive
Nc1cc(Cl)c(N)c(Cl)c1	–	inactive
CNC(=S)NC	–	inactive
CCCCCC=O	–	inactive

system: not listed separately; test: TOX21_p53_BLA_p3_viability: Viability Assessment in the Tox21 HCT-116 p53 Agonism Beta-lactamase Assay, Phase 3 (AID 2283593);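 further: cells exposed to compound for 16 h before reading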
Summary of the method: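 Cellular ATP was quantified by CellTiter-Glo luminescence, read after 30 min at room temperature. Beforehand, HCT116 cells (4000/well) received compound 5 h post-seeding, 217-fold diluted from DMSO, then incubated 16 h at 37C.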

SMILES	AC50	outcome
CCCCCCCCCCCCCCCC[N+](C)(C)Cc1ccccc1	33.5 µM (active) and 9 µM (active)	–
Cc1ccc(S(=O)(=O)NCl)cc1	–	inactive
C1COCCN1	–	inactive
Nc1ccc([N+](=O)[O-])cc1O	–	inactive
C(=C(c1ccccc1)c1ccccc1)c1ccccc1	–	inactive
CCc1ccc(C(c2ccc(CC)cc2)C(Cl)Cl)cc1	–	inactive
O=S(=O)(O)c1ccc2ccccc2c1	–	inactive
OC[C@@H](O)[C@@H](O)[C@H](O)[C@@H](O)CO	–	inactive
CC(CCl)OP(=O)(OC(C)CCl)OC(C)CCl (stereo not given)	–	inactive
Nc1ccc(S(=O)(=O)Nc2nccs2)cc1	–	inactive
CC/C=C\CCOC(C)=O	–	inactive
CCCCCCOC(=O)c1ccccc1	–	inactive
CCCCNc1ccccc1	–	inactive
O=C(C=Cc1ccccc1)OCC=Cc1ccccc1	–	inactive
CCCCCCOC(=O)c1ccccc1O	–	inactive
CCN(CC)c1ccc2c(C)cc(=O)oc2c1	–	inactive
Nc1cc(Cl)c(N)c(Cl)c1	–	inactive
CNC(=S)NC	–	inactive
Oc1ccc(Nc2ccccc2)cc1	–	inactive
COC(=O)C1CCC(C(=O)OC)CC1 (stereo not given)	–	inactive

target: Cellular tumor antigen p53 (Homo sapiens) (UniProt P04637); test: TOX21_p53_BLA_p3_ratio: Tox21 HCT-116 p53 Agonism Beta-lactamase Assay, Ratio, Phase 3 (AID 2283596)
Sequence (P04637 whole entry, looked up): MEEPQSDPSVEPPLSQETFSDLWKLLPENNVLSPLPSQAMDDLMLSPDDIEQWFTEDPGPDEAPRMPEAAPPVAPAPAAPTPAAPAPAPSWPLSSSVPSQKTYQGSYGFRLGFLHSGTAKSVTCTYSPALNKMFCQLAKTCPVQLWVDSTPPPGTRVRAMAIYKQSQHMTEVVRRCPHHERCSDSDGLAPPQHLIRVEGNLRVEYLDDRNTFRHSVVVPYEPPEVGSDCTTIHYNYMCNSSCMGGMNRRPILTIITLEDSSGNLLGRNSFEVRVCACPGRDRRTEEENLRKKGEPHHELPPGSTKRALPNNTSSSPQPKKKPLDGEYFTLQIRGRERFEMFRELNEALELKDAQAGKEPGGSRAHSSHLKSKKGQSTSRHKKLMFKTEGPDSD
Summary of the method: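 HCT116 p53-bla cells (4000/well) given compound in DMSO (217-fold dilution) after 5 h, incubated 16 h at 37C. CCF4-AM substrate 2 h at room temperature; 460/530 nm emission ratio, gain fitted against DMSO.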

SMILES	outcome	AC50
CCCCCCCCCCCCCCCC[N+](C)(C)Cc1ccccc1	inactive	–
Cc1cc(C)cc(O)c1	inactive	–
Cc1ccc(S(=O)(=O)NCl)cc1	inactive	–
C1COCCN1	inactive	–
CCC(=O)OCCc1ccccc1	inactive	–
Nc1ccc([N+](=O)[O-])cc1O	inactive	–
CC/C=C\CCOC(=O)c1ccccc1	inactive	–
CCc1ccc(C(c2ccc(CC)cc2)C(Cl)Cl)cc1	inactive	–
OC[C@@H](O)[C@@H](O)[C@H](O)[C@@H](O)CO	inactive	–
CC(CCl)OP(=O)(OC(C)CCl)OC(C)CCl (stereo not given)	inactive	–
Nc1ccc(S(=O)(=O)Nc2nccs2)cc1	inactive	–
CCCCOc1ccc(N)cc1	inactive	–
CC/C=C\CCOC(C)=O	inactive	–
CCCCNc1ccccc1	inactive	–
O=C(C=Cc1ccccc1)OCC=Cc1ccccc1	inactive	–
CCCCCCOC(=O)c1ccccc1O	inactive	–
CCN(CC)c1ccc2c(C)cc(=O)oc2c1	–	40.9 µM (active) and 38.6 µM (active)
Oc1ccc(Nc2ccccc2)cc1	inactive	–
COC(=O)C1CCC(C(=O)OC)CC1 (stereo not given)	inactive	–
FC(F)(F)C(F)(F)C(F)(F)C(F)(F)CCI	inactive	–
CCCCCC=O	inactive	–
